# Screens (PubChem)
# CDK5 p35 inh – inhibitors of human CDK5/p35 kinase, primary screen, biochemical, single concentration | 330,000 tested, 0.01% active | AID 488839, 2010 | inhibition, % at 10 µM | Recombinant CDK5/p35, ADP-Glo luminescence, 60 min | Cyclin-dependent kinase 5 (Homo sapiens) + Cyclin-dependent kinase 5 activator 1 (Homo …;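 active = highest replicate inhibition of at least 50% and at least 75% of replicates reaching 50%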;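 also: plate controls were DMSO neutral control for no effect and GW8510 at 10 µM for full effect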
# NSD2 inh – NSD2 histone methyltransferase inhibitors, primary screen, biochemical, AlphaScreen, single concentration, set 2; 310,000 tested, 0.54% active; NSD2 peptide methylation, 120 min; AID 743445, 2014; inhibition, % at 12.5 µM; Histone-lysine N-methyltransferase NSD2 (Homo sapiens), O96028; in the data active = inhibition above about 50%
# Target sequence (O96028 whole entry, looked up): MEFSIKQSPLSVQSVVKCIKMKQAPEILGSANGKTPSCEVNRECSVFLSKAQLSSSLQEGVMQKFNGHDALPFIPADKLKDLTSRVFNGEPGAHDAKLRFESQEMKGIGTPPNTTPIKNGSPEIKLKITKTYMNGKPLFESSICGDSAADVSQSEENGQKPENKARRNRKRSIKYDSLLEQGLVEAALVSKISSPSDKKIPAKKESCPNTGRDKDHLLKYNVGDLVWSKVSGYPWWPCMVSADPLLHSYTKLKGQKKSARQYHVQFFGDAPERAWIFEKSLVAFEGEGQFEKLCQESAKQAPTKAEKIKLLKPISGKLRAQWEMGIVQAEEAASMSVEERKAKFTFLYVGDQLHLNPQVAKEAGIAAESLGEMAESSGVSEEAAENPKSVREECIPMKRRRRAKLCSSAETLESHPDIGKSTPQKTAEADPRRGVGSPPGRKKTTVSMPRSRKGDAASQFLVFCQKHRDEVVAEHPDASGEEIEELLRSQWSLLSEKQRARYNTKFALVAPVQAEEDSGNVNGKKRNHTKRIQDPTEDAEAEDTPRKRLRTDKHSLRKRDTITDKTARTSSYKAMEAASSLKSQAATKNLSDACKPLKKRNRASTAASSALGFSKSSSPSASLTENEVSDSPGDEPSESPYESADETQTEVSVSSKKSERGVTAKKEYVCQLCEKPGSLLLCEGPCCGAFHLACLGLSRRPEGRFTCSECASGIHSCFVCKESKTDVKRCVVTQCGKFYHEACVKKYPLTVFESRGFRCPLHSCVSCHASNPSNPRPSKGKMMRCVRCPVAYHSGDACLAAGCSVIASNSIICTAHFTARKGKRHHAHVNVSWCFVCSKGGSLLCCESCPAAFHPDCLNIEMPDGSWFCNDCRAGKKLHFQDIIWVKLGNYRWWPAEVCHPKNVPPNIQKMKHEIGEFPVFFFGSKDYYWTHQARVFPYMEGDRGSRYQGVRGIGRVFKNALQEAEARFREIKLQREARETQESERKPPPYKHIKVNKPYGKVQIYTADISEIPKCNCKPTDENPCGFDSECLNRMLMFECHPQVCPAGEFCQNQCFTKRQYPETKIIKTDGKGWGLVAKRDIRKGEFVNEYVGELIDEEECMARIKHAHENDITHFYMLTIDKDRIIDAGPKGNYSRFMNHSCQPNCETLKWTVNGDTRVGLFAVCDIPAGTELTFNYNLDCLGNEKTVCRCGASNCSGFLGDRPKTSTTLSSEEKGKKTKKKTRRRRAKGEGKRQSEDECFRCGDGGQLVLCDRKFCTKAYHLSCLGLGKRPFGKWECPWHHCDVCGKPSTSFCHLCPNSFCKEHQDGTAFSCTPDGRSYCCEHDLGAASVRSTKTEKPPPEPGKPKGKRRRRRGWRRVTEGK
# Mot1-301 SUMO – yeast Mot1-301 growth rescue at high temperature, primary screen, SUMOylation pathway inhibitor project, S. cerevisiae, ATP luminescence, 38.5C; S. cerevisiae Mot1-301 growth rescue; percent above DMSO median, 100 means doubled; growth rescue, % at 18.8 µM; 320,000 tested, 1% active; AID 2716, 2010;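 active = every valid replicate shows activation above 250% relative to neutral control wells; inactive = the rest, any valid replicate at or below 250%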;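 also: OY570 slx delta 5 strain wells were the positive control but not used for scaling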
# N-glyco inh – increase of ERlucT glycosylation luciferase signal, primary screen, N-linked glycosylation inhibitor project, D54 ERlucT cells, luminescence, set 2; 360,000 tested, 0.23% active; reporter increase, % at 12.5 µM; D54 ERlucT glycosylation luciferase reporter, 24 h; percent of 100 nM tunicamycin response; AID 588692, 2011;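 active = mean luciferase reporter signal, scaled so untreated is 0 and the glycosylation-blocking control 100, at or above a set limit in every replicate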;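 also: luciferase carries N-glycosylation sites so blocking glycosylation raises the light; 0% = median of neutral control wells and 100% = median of 100 nM tunicamycin wells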
# ALR inh – inhibitors of human ALR sulfhydryl oxidase, primary screen, biochemical, H2O2 detection, HRP-luminol luminescence, single point; FAD-linked sulfhydryl oxidase ALR (Homo sapiens), P55789; AID 485317, 2010; purified ALR, DTT oxidation; 290,000 tested, 3.8% active; inhibition, % (no concentration beside the values);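 active = mean replicate inhibition above about 79%, with every replicate also reaching it, limit read from the data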
# Casp6 inh – human caspase-6 inhibitors, primary screen, biochemical, VEID-R110 fluorescence, single point, set 2. purified caspase-6, Z-VEID-R110 cleavage fluorescence. inhibition, % at 12.5 µM. AID 686996, 2013. 350,000 tested, 0.53% active. P55212;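 active = mean inhibition across replicates at least about 35%, with every replicate also reaching that limit, limit read from the data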;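 also: 0% = median of neutral control wells and 100% = no fluorescence left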
# AlphaScreen art – AlphaScreen signal interference with preloaded methylated product, dose response, artefact control for NSD2 inhibitor project, biochemical, cherry-picked samples; shares compounds with NSD2 inh; AC35, µM (series often up to 10 µM), without a hit: top-dose activity change, negative = signal loss; AID 1053174, 2014; AlphaScreen artifact counterscreen, preloaded methylated H4 peptide; 1,500 tested, 9.4% active; call rule not given here
# Starred values were filed as active, the others as inactive; / = not tested or not shown. Only some compounds are listed: those with a hit (about 3.9% of all), similar ones and a draw of the others.
SMILES,CDK5 p35 inh,NSD2 inh,Mot1-301 SUMO,N-glyco inh,ALR inh,Casp6 inh,AlphaScreen art
O=C(O)CC1S/C(=N/N=C/c2ccc(-c3ccccc3[N+](=O)[O-])o2)NC1=O (configuration not stated),-1,91*,/,8,98*,/,1%
O=C(O)C[C@H]1C[C@@H]2c3cc(NC(=O)C4CCC4)ccc3O[C@@H]2[C@H](CO)O1,/,/,/,/,/,0,/
S=C(Nc1ccccc1)N1CCn2cccc2C1c1cccnc1 (configuration not stated),0,1,47,1,11,1,/
CC(C)Cn1c(N)c(C(=O)COC(=O)c2ccc([N+](=O)[O-])o2)c(=O)n(C)c1=O,1,99*,3,6,-2,6,-4%
COC(=O)c1nn(C)c(=O)[nH]c1=O,-1,51*,/,-1,/,4,1%
Oc1ccc(/C=N/N2CCOCC2)c(O)c1O,1,87*,-10,0,98*,7,-2%
Cc1ccc(S(=O)(=O)/N=C2\C=C(NS(=O)(=O)c3ccccc3)C(=O)c3ccccc32)cc1,3,105*,/,5,/,24,9.9µM*
Cc1c(C)c2cc(Cl)c(O)c(CN(C)C)c2oc1=O,-2,119*,-6,0,26,/,-2%
CC(C)C#Cc1cnc2c(c1)C(=O)N([C@H](C)CO)C[C@H](C)[C@@H](CN(C)C(=O)Nc1ccc(F)cc1)O2,/,/,/,/,/,1,/
Cc1ccc(S(=O)(=O)N(C)CC(=O)NCCCn2ccnc2)cc1,-1,115*,13,0,-7,-6,-4%
CCOc1ccc(NC(=O)CCN2CCN(c3ccccc3)CC2)cc1,0,1,/,2,18,/,/
CCCN(C)C[C@@H]1Oc2ncc(C#CCC(C)C)cc2C(=O)N([C@H](C)CO)C[C@H]1C,/,/,/,/,/,2,/
N#Cc1cccc(-c2ccc3c(c2)[C@@H]2[C@@H](CCN2C(=O)C2CCCCC2)[C@H](CO)N3)c1,/,/,/,/,/,1,/
O=C(COC(=O)c1ccc([N+](=O)[O-])s1)NCCc1ccccc1,-2,58*,19,1,-14,99*,-1%
Cc1nc(NS(=O)(=O)c2ccccc2)sc1NC(=O)OC(C)C,-2,1,5,1,36,/,/
CCc1ccc2cccc3c2c1N=CN3C,0,112*,-4,8,100*,61*,0%
CN1[C@@H]2c3ccc(-c4cccnc4)c(=O)n3C[C@@H]2[C@@H](CO)[C@@H]1C(=O)NC1Cc2ccccc2C1,/,/,/,/,/,2,/
Cn1c(SCC(=O)Nc2cccc(C(=O)O)c2)nnc1-c1cc2cc(Br)ccc2o1,1,-19,-6,0,-10,3,/
OC[C@@H]1[C@@H](c2ccc(C#Cc3ccccc3)cc2)[C@@H]2CN(Cc3cncnc3)CCCCN12,/,/,/,/,/,0,/
CC(=O)NS(=O)(=O)c1ccc(NC(=O)/C=C/c2ccco2)cc1,-2,36,40,-2,7,28,/
COc1ccccc1NC(=O)c1ccc(NC(=O)C2COc3ccccc3O2)cc1 (configuration not stated),-2,76*,25,-5,-18,3,1%
Cc1cc(C(=O)COC(=O)c2ccc([N+](=O)[O-])o2)c(C)n1CC1CCCO1 (configuration not stated),-1,54*,13,-3,-251,14,-5%
CC(C)CC#Cc1ccc2c(c1)O[C@@H](CN(C)Cc1ccccn1)[C@@H](C)CN([C@@H](C)CO)S2(=O)=O,/,/,/,/,/,0,/
